# Measurements reported in ChEMBL document CHEMBL3988442, “University of Dundee, Small-Polar-MMV Screening Library” (2021).
# Out of some 66,000 compounds screened, about 960 (1.5%) showed an effect of 50% or more. Shown is part of a subset that was picked to be rich in strong results.
# System: Trypanosoma brucei
# Assay: Trypanosoma brucei 72 hour study
# Assay type: functional, organism-based
# Design: scale not given: in the data most compounds retested in dose-response had high values
smiles,measurement,setting,value
O=C(O)C(F)(F)F.O=C(O)C(F)(F)F.c1cncc(OCC2CN(Cc3nccs3)Cc3nccn3C2)c1 (configuration not stated),Percent Effect,"30.3 µM, […]",-9.916%
CN(c1ncnc2ccccc12)C1CCCN(c2cccnn2)C1 (configuration not stated),Percent Effect,"30.3 µM, […]",-20.2%
O=C(CCNCc1cc(O)c2cc(F)ccc2n1)N1CCCC1,Percent Effect,"30 µM, 30.03 µM",-42.31%
C[C@@H](N)C(=O)N1CC2(CCNCC2)c2cc(Cl)ccc21.Cl.Cl,Percent Effect,"30.3 µM, […]",51.33%
Cc1ccc(CN2C[C@H](NC(=O)c3nccn3C)[C@H]3OCCC[C@H]32)o1,Percent Effect,"30.3 µM, […]",-18.85%
Cc1ccc(CN(C)C(=O)c2cnsn2)cc1,Percent Effect,"30 µM, 30.03 µM",-21.68%
CN(C)CCn1c([C@@H]2CCCO2)cc2cccnc21.Cl,Percent Effect,"30.3 µM, […]",-17.47%
O=C(CC1CC1)N1CC[C@H]2[C@@H]1CCC(=O)N2Cc1ccncc1.O=C(O)C(F)(F)F,Percent Effect,"30 µM, 30.03 µM",-15.55%
Cn1nc(C2CNCCO2)cc1CCOc1ccc(C(F)(F)F)cc1 (configuration not stated),Percent Effect,"30.3 µM, […]",20.05%
CCC[C@@H]1CN(Cc2cc(C#N)n(C)c2C)C[C@H]1NS(C)(=O)=O,Percent Effect,"30 µM, 30.03 µM",0.9985%
Cc1n[nH]c(C)c1CCC(=O)N1CCC(O)(CN2CCOCC2)C1 (configuration not stated),Percent Effect,"30.3 µM, […]",-4.476%
COc1cc(CN2CC(=O)N(c3ccc(C)cc3)CC2C)cc(OC)c1 (configuration not stated),Percent Effect,"30 µM, 30.03 µM",-11.31%
CN(C)C(=O)CN1CCc2ncnc(NC3CCC3)c2CC1.O=C(O)C(F)(F)F,Percent Effect,"30.3 µM, […]",-31.13%
CCN(CC)c1ccc(CNC(=O)N2CCC(C#N)CC2)cc1,Percent Effect,"30 µM, 30.03 µM",36.77%
Cc1ccc(C2COCCN2C(=O)c2cccc(N(C)C)c2)o1 (configuration not stated),Percent Effect,"30 µM, 30.03 µM",50.27%
Cc1occc1C(=O)N1C[C@@H](OCc2cccnc2)[C@H]2OCCC[C@@H]21.O=C(O)C(F)(F)F,Percent Effect,"30 µM, 30.03 µM",-8.947%
O=C(O)C(F)(F)F.O=C(O)C(F)(F)F.O=C(O)CN1CCCC2(CCN2Cc2cccc(F)c2)C1 (configuration not stated),Percent Effect,"30.3 µM, […]",-49.81%
Cn1ncc2c1CCCC2NCc1cccnc1 (configuration not stated),Percent Effect,"30 µM, 30.03 µM",-8.249%
FC(F)(F)Oc1ccc(-c2c[nH]c([C@@H]3COCCN3)n2)cc1,Percent Effect,"30 µM, 30.03 µM",62.77%
CC(O)(CNC(=O)c1cccnc1-n1cccn1)c1ccsc1 (configuration not stated),Percent Effect,"30 µM, 30.03 µM",-28.28%
CC(C)CN1CCC(NC(=O)c2ccc(F)cc2F)CC1,Percent Effect,"30 µM, 30.03 µM",-0.8337%
O=C(c1csc2nc(-c3ccc(Cl)cc3)cn12)N1CCCC(CO)C1 (configuration not stated),Percent Effect,"30 µM, 30.03 µM",-27.9%
Cc1nnc(NC(=O)c2cc(S(=O)(=O)N3CCSCC3)c[nH]2)s1,Percent Effect,"30 µM, 30.03 µM",37.66%
CCOc1ncccc1CNC(=O)NC1CCOc2ccccc21 (configuration not stated),Percent Effect,"30.3 µM, […]",-12.87%
Cc1nc(N2CCCC(N3CCCC3)C2)c2cnn(C)c2n1 (configuration not stated),Percent Effect,"30 µM, 30.03 µM",50.19%
O=C(c1ccc[nH]1)N1CCCC(c2cc(C(F)(F)F)[nH]n2)C1 (configuration not stated),Percent Effect,"30 µM, 30.03 µM",38.21%
CCN1CCCC(O)(c2nc(C)c(CCOc3ccccc3Cl)s2)CC1 (configuration not stated),Percent Effect,"30.3 µM, […]",33.23%
O=C(CCSc1ccccc1F)N1CCN(c2cnccn2)CC1,Percent Effect,"30 µM, 30.03 µM",98.54%
Cc1ccc(S(C)(=O)=O)cc1C(=O)NS(C)(=O)=O,Percent Effect,"30.3 µM, […]",76.39%
Cc1ccc(S(=O)(=O)NC(=O)c2cc(S(C)(=O)=O)ccc2C)s1,Percent Effect,"30.3 µM, […]",94.94%
Cc1ccc(S(=O)(=O)Nc2ccc(C)c(C(=O)O)c2)s1,Percent Effect,"30 µM, 30.03 µM",-9.875%
Cc1ccc(S(C)(=O)=O)cc1C(=O)NS(=O)(=O)c1cccs1,Percent Effect,"30.3 µM, […]",-1.699%
Cc1ccc(S(C)(=O)=O)cc1C(=O)NS(=O)(=O)c1ccc(Cl)cc1,Percent Effect,"30.3 µM, […]",-20.93%
Cc1ccc(C(=O)NS(C)(=O)=O)cc1S(C)(=O)=O,Percent Effect,"30 µM, 30.03 µM",7.017%
Cc1ccc(F)cc1S(=O)(=O)Nc1ccc2c(C(=O)O)c[nH]c2c1,Percent Effect,10 µM,-37.32%
Clc1ccccc1-c1cc(CNc2ncnc3c2CCNCC3)no1,Percent Effect,"30 µM, 30.03 µM",-18.38%
O=C(CCNC(=O)c1cnccn1)Nc1ncc[nH]1,Percent Effect,"30 µM, 30.03 µM",-39.01%
O=C(Nc1cccc2c1CCCC2)c1cccnc1N1CCCNCC1,Percent Effect,"30.3 µM, […]",-17.09%
same,Percent Effect,"10 mM, 10 mM as filed; unlikely as a test dose",-111.4%
CS(=O)(=O)NC[C@]12COC[C@H]1CN(C(=O)C1CCSCC1)C2,Percent Effect,"30.3 µM, […]",-61.89%
CNC(=O)c1cn[nH]c1C1CCN(Cc2ccccc2OC)C1 (configuration not stated),Percent Effect,"30.3 µM, […]",0.9318%
CC(C)c1nnc(CN2CCCC3(CC2)CN(C)C(=O)O3)o1 (configuration not stated),Percent Effect,"30 µM, 30.03 µM",-4.839%
CC(C)c1ccc(CC(=O)N2CCCC3(CN(C)C(=O)O3)C2)cc1 (configuration not stated),Percent Effect,"30.3 µM, […]",-36.52%
CC(C)c1ccc(CN2CCCC3(CC2)CN(C)C(=O)O3)cc1 (configuration not stated),Percent Effect,"30.3 µM, […]",97.32%
CN(C)C(=O)CO[C@H]1CN(Cc2nccs2)[C@@H]2COC[C@H]12.O=C(O)C(F)(F)F,Percent Effect,"30.3 µM, […]",-75.65%
Cc1cc2nc(C(C)C)cc(N(C)CC3CCCN(CCO)C3)n2n1 (configuration not stated),Percent Effect,"30.3 µM, […]",9.548%
Cc1nc(CN2CCCC(CCc3c(F)cccc3F)C2)c[nH]1 (configuration not stated),Percent Effect,"30 µM, 30.03 µM",77.03%
Cn1cc(CN2CCCC(CCc3ccc(F)c(F)c3)C2)cn1 (configuration not stated),Percent Effect,"30 µM, 30.03 µM",-1.052%
Cc1nc(CN2CCCC(CCc3ccccc3F)C2)c[nH]1 (configuration not stated),Percent Effect,"30.3 µM, […]",-5.303%
Cc1nc(CN2CCCC(CCc3ccc(F)cc3F)C2)c[nH]1 (configuration not stated),Percent Effect,"30 µM, 30.03 µM",47.76%
Cc1nc(CN2CCCC(CCc3ccccc3C)C2)c[nH]1 (configuration not stated),Percent Effect,"30.3 µM, […]",-10.1%
Cc1nc(CN2CCCC(CCc3ccc(F)c(F)c3)C2)c[nH]1 (configuration not stated),Percent Effect,"30.3 µM, […]",50.38%
